Compound activity: PubChem BioAssay, National Center for Advancing Translational Sciences (NCATS)
SMN2 splice enh: SMN2 splice variant enhancement | HEK293 SMN2-luciferase splicing reporter, luminescence, 30-36 h | Potency, µM (doses to about 46.1 µM), without a hit: at the top dose activity change, positive = activation, most hits filed as activators | 210,000 tested, 2.8% active | AID 1458; also: % of control where 0% means no effect; nearly all actives have a fitted effect of over 55% in size
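HEK293 cells carry an SMN2 […]–luciferase reporter in which exon 7 inclusion puts luciferase in frame. Cells were plated 10-12 h before compound addition, then incubated 30-36 h at 37C. ONE-Glo luminescence was read; sodium butyrate at 4.5 mM final served as control.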
FLuc counter: counter-screen for miR-21 project: firefly luciferase inhibitors or activators | purified FLuc, Km substrates, luminescence inhibition | Potency, µM (series often up to 57.5 µM), without a hit: top-dose activity change, negative = inhibition, usual class: inhibitors | 360,000 tested, 6.9% active | AID 588342;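 also: plate controls were vehicle for no effect and reference inhibitor for full effect; nearly all actives have a fitted effect of over 55% in size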
Target sequence (P08659 whole entry, looked up): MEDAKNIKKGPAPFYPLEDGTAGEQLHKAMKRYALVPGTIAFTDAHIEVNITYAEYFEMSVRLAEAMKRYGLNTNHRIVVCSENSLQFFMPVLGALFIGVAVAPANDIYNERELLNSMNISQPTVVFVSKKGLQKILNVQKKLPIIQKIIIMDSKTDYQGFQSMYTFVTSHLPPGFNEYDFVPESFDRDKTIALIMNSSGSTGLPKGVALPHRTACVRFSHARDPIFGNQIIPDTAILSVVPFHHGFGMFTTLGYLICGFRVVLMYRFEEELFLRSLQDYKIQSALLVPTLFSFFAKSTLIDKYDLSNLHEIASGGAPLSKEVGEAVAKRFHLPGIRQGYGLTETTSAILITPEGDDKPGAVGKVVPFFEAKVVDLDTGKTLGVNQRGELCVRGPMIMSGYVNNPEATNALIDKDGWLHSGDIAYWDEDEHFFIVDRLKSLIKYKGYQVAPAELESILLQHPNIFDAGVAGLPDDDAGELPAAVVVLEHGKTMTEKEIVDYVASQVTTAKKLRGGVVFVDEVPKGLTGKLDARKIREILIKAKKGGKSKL
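Purified P. pyralis luciferase, 10 nM final, with Km-level 10 uM D-luciferin and 10 uM ATP in 50 mM Tris acetate pH 7.5, 10 mM Mg acetate, 0.01% Tween-20, 0.05% BSA; 6-point qHTS titration about 60 µM downward; luminescence read.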
NPC1 promoter act: activates the NPC1 promoter. Potency, µM (doses to about 9.22 µM), without a hit: at the highest dose activation, actives largely listed as activators. Huh7 NPC1 promoter luciferase reporter, 24 h. 320,000 tested, 2.4% active. AID 485313; also: % of control where 0% means no effect; nearly all actives have a fitted effect of over 60% in size
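Huh7 reporter cells (NPC1 promoter driving luciferase) are dosed with compound for 24 h at 37 °C, 5% CO2; luciferase detection reagent is then added and luminescence measured after 10 min at ambient temperature.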
ELG1 genotox: inducers of genotoxicity in HEK293T ELG1-luciferase cells. HEK293T ELG1-luciferase reporter, luminescence, 16 h. Potency, µM (highest dose often 46 µM), inactives show at the top dose activity change, positive = activation, most hits filed as activators. 330,000 tested, 1.3% active. AID 504466; also: % of control where 0% means no effect; nearly all actives have a fitted effect of over 60% in size
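Quantitative HTS format in 1536-well plates. HEK293T ELG1-luciferase reporter cells receive test compound and are incubated 16 hr at 37 °C, 5% CO2; ONE-Glo added, 30 min room temperature, then luminescence read.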
Rab9 promoter act: activators of Rab9 promoter. Huh7 Rab9 promoter-luciferase reporter, luminescence, 24 h. Potency, µM (top dose mostly 9.22 µM), for the others: top-dose activation, negative = inhibition, usual class: activators. 320,000 tested, 2.8% active; also: % of control where 0% means no effect; nearly all actives have a fitted effect of over 60% in size
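Huh7 cells stably carrying a Rab9 promoter-luciferase reporter, 1500 cells per well in OP-MEM I with 10% FBS, treated with compound 24 hours at 37C. Luciferase activity read by luminescence after 10 minutes with Amplite reagent.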
p53 reactivator: restores transcriptional activity of mutant p53; H1299 p53-A138V BP100-luciferase reporter, luminescence, 24 h; Potency, µM (top dose mostly 92.2 µM), for the others: at the highest dose activity change, positive = activation, hits mostly activators; 320,000 tested, 0.063% active; AID 504706; also: % of control where 0% means no effect; nearly all actives have a fitted effect of over 45% in size
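H1299 (p53-null), stable ts p53-A138V + BP100-Luc; 1000 cells/well, Opti-MEM/10% FBS; cpd 4 pt, 1:5; 24 h, 37 deg C, 5% CO2; detection reagent 10 min RT; luminescence.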
Active calls of the source: *; [ ] = another dose, or the depositor's remark. Sampled rows, rich in hits. Any-hit rate of the full collection: about 7.3%. Calls follow the shape of the dose curve; as a rule, active = well fitted curve in the direction sought with a large enough effect; inconclusive = small, poorly fitted or top-dose-only effect, or another doubt; inactive = no such curve, though single readings can be large; an effect the other way counts as inactive or inconclusive. Potency is read from the fitted curve at half-maximal effect.

Results for CCN(CC)c1ccc(/C=C(/C#N)c2nc3ccc(C)cc3[nH]2)c(OC(C)C)c1 ?
SMN2 splice enh: -1.2%; FLuc counter: 5.36µM*; NPC1 promoter act: -2.0%; ELG1 genotox: -5.3%; Rab9 promoter act: -2.5%; p53 reactivator: 4.8%

What do the screens show for `CC(C)Cn1nc(NS(=O)(=O)c2cccc3nonc23)c2cc3ccccc3nc21`?
FLuc counter: inconclusive; NPC1 promoter act: -2.8%; ELG1 genotox: -2.6%; Rab9 promoter act: -3.8%; p53 reactivator: -1.9%

How did COc1ccc(-c2cc(-c3ccc(OC)c(OC)c3)n[nH]2)c(O)c1 do in these assays?
SMN2 splice enh: 22.4µM*; FLuc counter: 5.36µM*; NPC1 promoter act: inconclusive; ELG1 genotox: 5.8µM*; Rab9 promoter act: inconclusive; p53 reactivator: inconclusive

What do the screens show for `CC(=O)O[C@@H]1CC2C(C)(C)C(=O)C=C[C@]2(C)C2CC[C@]3(C)C(=CC[C@H]3C3CO[C@@H](C(C)(C)O)[C@H](O)C3)[C@@]21C` (some centres undefined)?
SMN2 splice enh: -6.5%

How did COc1ccc2nc(-c3ccccc3)cc(C(=O)OCC(=O)N3CC(C)OC(C)C3)c2c1 (centres undefined) do in these assays?
FLuc counter: 19µM*; NPC1 promoter act: -9.8%; ELG1 genotox: -6.1%; Rab9 promoter act: -5.3%; p53 reactivator: -3.3%

What do the screens show for `CCCNC(=O)c1cc(-c2ccc(OC)cc2)on1`?
SMN2 splice enh: 10µM*; FLuc counter: 2.39µM*; NPC1 promoter act: 0.891µM*; ELG1 genotox: 4.61µM*; Rab9 promoter act: 2.82µM*; p53 reactivator: 15.7%

Results for CCOC(=O)N/N=C/C(Cl)=C/c1ccccc1 ?
SMN2 splice enh: inconclusive; FLuc counter: 16.9µM*; NPC1 promoter act: inconclusive; ELG1 genotox: inconclusive; Rab9 promoter act: inconclusive; p53 reactivator: 3.8%

Results for COC(=O)c1ccsc1NC(=O)CN1C(=O)CCC1=O ?
FLuc counter: 0.9%; NPC1 promoter act: -4.2%; ELG1 genotox: -0.2%; Rab9 promoter act: -2.3%; p53 reactivator: 0.9%

Results for CCOc1ccc(OCC)c(NS(=O)(=O)c2c(C(=O)N3CCC(C)CC3)c(C)n(C)c2C)c1 ?
FLuc counter: -1.7%

How did CCOc1cc(NC(=S)Nc2cccc(OC)c2)c(OCC)cc1NC(=O)C1CC1 do in these assays?
SMN2 splice enh: 20.1%; FLuc counter: 15.1µM*; NPC1 promoter act: -2.1%; ELG1 genotox: -7.5%; Rab9 promoter act: 1.8%; p53 reactivator: -3.4%

How did O=C(O)c1cc(-c2ccco2)nc2ccc(Br)cc12 do in these assays?
SMN2 splice enh: 0.2%; FLuc counter: 19µM*; NPC1 promoter act: -0.4%; ELG1 genotox: -5.6%; Rab9 promoter act: -4.7%; p53 reactivator: 24.1%

How did Cc1cc(Cl)ccc1OCC(=O)Nc1nc(N)nc(N)n1 do in these assays?
SMN2 splice enh: -6.5%[9.22 µM]

How did O=C(N/N=C/c1cc(Cl)c(O)c(Cl)c1)c1cc2c(ccc3ccccc32)o1 do in these assays?
FLuc counter: 2.13µM*; NPC1 promoter act: 9.7%; ELG1 genotox: -6.5%; Rab9 promoter act: 12.3%; p53 reactivator: 9.7%

What do the screens show for `CC1CCc2c(sc(NC(=O)c3ccc(-c4ccccc4[N+](=O)[O-])o3)c2C#N)C1` (centres undefined)?
SMN2 splice enh: -10.0%; FLuc counter: 10.7µM*; NPC1 promoter act: 3.9%; ELG1 genotox: -4.0%; Rab9 promoter act: 14.2%; p53 reactivator: 1.2%

Results for CC(C)CCNC(=O)c1ccc2c(c1)NC(=O)C(C(C)C)N2 (centres undefined) ?
SMN2 splice enh: -2.7%; FLuc counter: -6.1%

How did NC(=O)c1ccccc1NC(=O)c1ccc2c(c1)OCO2 do in these assays?
FLuc counter: 7.57µM*; NPC1 promoter act: 1µM*; ELG1 genotox: inconclusive; Rab9 promoter act: 1.78µM*; p53 reactivator: inconclusive

What do the screens show for `COc1ccc(NC(=O)c2ccco2)cc1NC(=O)c1ccc(Br)o1`?
SMN2 splice enh: -32.1%; FLuc counter: -1.1%; NPC1 promoter act: -3.1%; ELG1 genotox: 3.8%; Rab9 promoter act: -5.0%; p53 reactivator: -9.9%

What do the screens show for `CC(Oc1ccccc1)C(=O)OCc1cc(=O)n2nc(C(C)C)sc2n1` (centres undefined)?
FLuc counter: -5.4%

Results for CCCCc1nc2c(c3c1C[C@H](C)OC3)CN(S(=O)(=O)c1ccc(NC(C)=O)cc1)CC2 ?
SMN2 splice enh: -5.9%[9.22 µM]

Results for CN(C)c1ccc(N/C=C/C(=O)c2ccc(F)cc2)cc1 ?
SMN2 splice enh: 10µM*; FLuc counter: 0.477µM*; NPC1 promoter act: 3.16µM*; ELG1 genotox: 2.06µM*; Rab9 promoter act: 2.51µM*; p53 reactivator: inconclusive

What do the screens show for `C=CCn1c(SCC(=O)NC2CCS(=O)(=O)C2)nnc1-c1cc2c(s1)CCC(CC)C2` (centres undefined)?
SMN2 splice enh: 29.2%; FLuc counter: 10.7µM*; NPC1 promoter act: 20.3%; ELG1 genotox: 10.4%; Rab9 promoter act: 24.8%; p53 reactivator: 18.5%

Results for COC(=O)C1CCN(C(=O)CCCOc2ccccc2)CC1 ?
FLuc counter: 4.78µM*; NPC1 promoter act: inconclusive; ELG1 genotox: 2.59µM*; Rab9 promoter act: 2.24µM*; p53 reactivator: inconclusive

What do the screens show for `COc1ccc(-n2cc(-c3ccccc3)c3c(N4CCCC(C)C4)ncnc32)cc1` (centres undefined)?
FLuc counter: -14.8%

What do the screens show for `O=S(=O)(Nc1ccc(-c2ccc(N3CCCC3)nn2)cc1)c1ccc(Cl)cc1`?
FLuc counter: -6.2%

How did Cc1ccc(CNC(=O)c2oc3ccc(S(=O)(=O)N4CCCC(C)C4)cc3c2C)cc1 (centres undefined) do in these assays?
SMN2 splice enh: -29.9%; FLuc counter: 2.3%

What do the screens show for `COc1ccccc1C(=O)Nc1ccc(Br)cc1C`?
FLuc counter: 16.9µM*; NPC1 promoter act: inconclusive; ELG1 genotox: 10.3%; Rab9 promoter act: inconclusive; p53 reactivator: 24.2%

What do the screens show for `COc1ccc2nc(NCCCO)[nH]c2c1`?
SMN2 splice enh: 8.7%; FLuc counter: -2.7%; NPC1 promoter act: -0.2%; ELG1 genotox: -1.8%; Rab9 promoter act: 2.0%; p53 reactivator: 4.8%

How did COc1ccccc1C(=O)NNC(=O)c1ccc(F)cc1 do in these assays?
SMN2 splice enh: 11.2µM*; FLuc counter: inconclusive; NPC1 promoter act: 25.8%; ELG1 genotox: inconclusive; Rab9 promoter act: inconclusive; p53 reactivator: inconclusive

What do the screens show for `Cc1ccc2nc(NC(=O)C3CCCN(S(=O)(=O)c4cccnc4)C3)sc2c1` (centres undefined)?
SMN2 splice enh: -26.9%; FLuc counter: -9.2%; NPC1 promoter act: -1.4%; ELG1 genotox: -0.8%; Rab9 promoter act: 0.4%; p53 reactivator: -5.9%

How did COc1ccc(NC(=O)CCn2cnc3onc(-c4ccc(F)cc4)c3c2=O)cc1OC do in these assays?
FLuc counter: -9.3%

What do the screens show for `COc1ccc(SCC(=O)c2cc(C)c(OC(=S)N(C)C)c(C)c2)cc1`?
SMN2 splice enh: -11.9%; FLuc counter: 16.9µM*; NPC1 promoter act: 26.9%; ELG1 genotox: 14.8%; Rab9 promoter act: inconclusive; p53 reactivator: inconclusive
